Screening data as filed in PubChem BioAssay.
An excerpt weighted towards active compounds, which were near 2.3% of everything screened.
CHO-K1 Ca PAM = nonselective calcium activators in parental CHO-K1 cells, primary screen, counter-screen for M1 PAM project, cell-based, Fluo-8 calcium fluorescence, full deck, 1536-well. ATP EC20; 0% at ATP EC20, 100% at ATP max. activation, % at 3 µM. 360,000 tested, 0.02% active. AID 602247, 2012;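 active means activation above the run cutoff, the mean activation of all test compounds plus 3 SD, cut at about 40% in these data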;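 further: peak over basal fluorescence ratio in a 140 s read after ATP addition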
CHRM1 agonist = human M1 muscarinic receptor agonists, primary screen, Fluo-8 calcium fluorescence, CHO-K1 cells, HTS | CHO-K1 hM1, agonist mode; 0% DMSO, 100% acetylcholine EC100 | activation, % at 3 µM | 360,000 tested, 0.33% active | AID 588814, 2011;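 active means activation above the run's mean compound activation plus 3 SD, cut at about 16% in these data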;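 further: peak over basal fluorescence ratio within a 140 s kinetic read after compound addition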
Target sequence (P11229 whole entry, looked up): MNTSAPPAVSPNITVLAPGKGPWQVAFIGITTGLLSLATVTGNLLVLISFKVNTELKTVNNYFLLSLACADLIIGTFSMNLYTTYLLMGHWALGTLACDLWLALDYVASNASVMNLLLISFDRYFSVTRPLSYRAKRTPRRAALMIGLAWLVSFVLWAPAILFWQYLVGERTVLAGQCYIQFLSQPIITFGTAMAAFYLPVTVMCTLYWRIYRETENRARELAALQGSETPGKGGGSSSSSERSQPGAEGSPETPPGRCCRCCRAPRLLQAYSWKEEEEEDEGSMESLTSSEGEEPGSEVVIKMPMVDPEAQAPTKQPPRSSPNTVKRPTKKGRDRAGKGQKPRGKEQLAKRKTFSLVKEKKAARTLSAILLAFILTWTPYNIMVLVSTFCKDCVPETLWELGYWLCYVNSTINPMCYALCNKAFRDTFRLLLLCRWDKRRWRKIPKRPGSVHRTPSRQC
M1 antag = human M1 muscarinic receptor antagonists, primary screen, CHO-K1 cells, Fluo-8 calcium fluorescence, 1536-well. 360,000 tested, 1.3% active. Muscarinic acetylcholine receptor M1 (Homo sapiens), P11229. CHO-K1 hM1, ACh EC80 antagonist. inhibition, % at 3 µM;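 active means percent inhibition above its own plate's cutoff, namely the mean of that plate's compound wells plus 3 SD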;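 further: peak over basal fluorescence ratio during 140 s after agonist addition; 0% = ACh EC80 plus DMSO and 100% = DMSO alone without agonist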
CHO-K1 Ca ag = counter-screen for M1 agonists: effect in parental CHO-K1 cells; activation, % at 3 µM; AID 602248, 2012; 360,000 tested, 0.48% active; Fluo-8 calcium fluorescence; scaled to maximal ATP response, vehicle zero; in the data active means activation above about 15%;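 further: untransfected CHO-K1 host cells lacking M1 receptor as counterscreen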
M1 PAM = human M1 muscarinic receptor positive allosteric modulators, primary screen, CHO-K1 cells, Fluo-8 calcium fluorescence, 1536-well; CHO-K1 hM1, ACh EC20; 0% = ACh EC20, 100% = maximal ACh; 360,000 tested, 0.088% active; activation, % at 3 µM; AID 588819, 2011; in the data active means activation above about 19%, passing the limit was not always enough
CHO-K1 Ca antag = counter-screen for M1 antagonists: effect in parental CHO-K1 cells. ATP-induced calcium, Fluo-8 fluorescence. AID 602250. 360,000 tested, 0.6% active. inhibition, % at 3 µM;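 active means inhibition above a per-plate cutoff, the plate's mean sample inhibition plus 3 SD, cut at about 24% in these data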;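 further: 0% = DMSO plus EC80 ATP and 100% = DMSO alone without ATP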
* marks the source's active call; other numbers are inactive results.

SMILES	CHO-K1 Ca PAM	CHRM1 agonist	M1 antag	CHO-K1 Ca ag	M1 PAM	CHO-K1 Ca antag
CC(Sc1nnc(-c2cccs2)n1-c1ccccc1)C(=O)NCc1ccc2c(c1)OCO2 (stereo not given)	-8.5	-1.7	-0.6	0.2	6.4	24.0*
O=C(Nc1cccc(-c2nc3ccccc3[nH]2)c1)c1cccc(NC(=O)c2ccco2)c1	8.1	-3.1	37.0*	7.7	-13.8	-31.2
Cc1ccc(S(=O)(=O)n2c(=O)oc3ccccc32)cc1	11.0	-0.5	-9.9	2.6	1.9	-0.9
COc1ccc(OCC(=O)NCCCCCCNC(=O)COc2ccc(OC)cc2)cc1	2.2	0.7	-11.4	0.1	11.2	-5.9
Cc1cc(C)c(C(=O)N(C)C2CCCN(Cc3ccccc3F)C2)o1 (stereo not given)	-0.1	-5.9	-11.2	0.1	11.5	-7.6
CCOC(=O)c1sc(=S)n(-c2cccc(C(F)(F)F)c2)c1SC	16.0	-6.3	-11.3	-0.3	2.2	-4.5
Cc1cc(Cl)ccc1NC(=S)NCCc1ccc(Cl)cc1	-8.9	-2.5	21.7	1.8	-10.8	25.5*
Cc1onc(-c2c(Cl)cccc2Cl)c1C(=O)N=C(N)N1CCCC1	32.7	-6.3	-7.7	1.6	7.5	-11.8
CC(=O)c1cccc(NC(=O)C2CCCN(S(C)(=O)=O)C2)c1 (stereo not given)	9.1	9.1	-8.2	0.1	6.1	2.1
COCc1ccc(CN2CCCC(CCC(=O)NCc3ccc(C)o3)C2)o1 (stereo not given)	16.8	-4.3	6.7	1.2	0.5	-14.0
Cc1ccc(-c2cn(-c3ccccc3)c3[n+]2CCCS3)cc1	16.6	-4.4	39.8	0.9	-21.5	-10.5
COc1ccccc1C(=O)NC(=O)COC(=O)CN1C(=O)NC2(CCCCC2C)C1=O (stereo not given)	-13.1	-2.5	-9.8	0.2	2.9	16.8
Cc1cc(C)n(-c2ccc(C)c(Cl)c2)n1	1.0	-6.4	-9.6	-0.2	4.0	5.3
COc1ccc2ccccc2c1C=NN1CCCCC1	-12.9	21.4*	9.4	-0.3	-8.5	-0.3
S=C(NCc1ccco1)N1CCN(C(c2ccccc2)c2ccccc2)CC1	6.0	-8.3	17.9*	0.3	-18.3	2.9
Cc1ccc(C2NC(=O)c3ccccc3O2)cc1 (stereo not given)	20.7	2.4	-11.1	18.8*	11.6	-4.1
CN(C(=O)CCCN1CCCC1=O)C1CCCN(Cc2ccccc2F)C1 (stereo not given)	5.1	-6.5	80.7*	0.3	-22.7	7.0
COc1cccc(NC(=O)Cc2nnc(SCC(=O)NC3CCCC3)n2C)c1	0.0	-4.3	-0.7	0.3	2.4	-10.4
CCN(CC)CCCCN1c2ccccc2Sc2ccccc21	-7.4	-6.8	100.7*	12.8	-27.0	-3.1
O=C(Nc1ccc(F)cc1)N1CCOCC1	4.8	-2.5	4.2	0.1	-3.0	-5.3
Cc1cc(C)cc(C(O)c2ncc(-c3ccccc3F)[nH]2)c1 (stereo not given)	-9.8	2.6	-8.2	0.3	14.6	0.1
O=C1C[C@@H](c2ccc(O)cc2)Oc2cc(O)cc(O)c21	3.3	3.3	-9.5	1.8	5.2	-18.4
Cc1ccc(S(=O)(=O)N2CCOCC2)cc1C(=O)NCc1cccs1	-18.6	-7.0	1.1	1.8	-2.4	25.3*
CC(C)(C)OC(=O)CNC(=O)c1[nH]cnc1C(=O)NCCCCCNC(=O)OC(C)(C)C	-1.5	-1.1	29.5	16.6*	-21.3	-5.3
CCN(CC)CCn1c(=S)[nH]c2cc(C(=O)NCCc3ccc(OC)c(OC)c3)ccc2c1=O	4.4	-8.5	-1.3	0.0	-1.3	-18.8
SMILES	CHO-K1 Ca PAM	CHRM1 agonist	M1 antag	CHO-K1 Ca ag	M1 PAM	CHO-K1 Ca antag
CCN(CC)CCCNc1ncnc2scc(-c3ccc(F)cc3)c12	16.3	-9.1	33.9*	0.2	-19.7	-13.3
CCCCn1c(N)c(N(CCOC)C(=O)c2cc(C)oc2C)c(=O)[nH]c1=O	-20.5	-2.8	-5.4	3.8	4.9	24.0*
O=C(CN1CCN(c2ccc([N+](=O)[O-])cc2)CC1)c1ccccc1	12.7	-7.9	39.6*	2.3	-26.2	3.0
CC(=O)c1ccc(OC2(C)CCN(Cc3ccc4c(c3)OCCO4)C2)cc1 (stereo not given)	9.3	-8.3	-9.7	1.7	0.1	4.9
Cc1ccccc1-c1cc2nc(NCCc3ccncc3)n(C)c(=O)c2s1	-6.5	-5.5	-8.3	1.1	-0.8	0.0
CC(=O)c1c(C)[nH]c(C(=O)Nc2cccc(C(F)(F)F)c2)c1C	-11.2	3.2	24.7*	18.4*	-15.6	3.5
Cc1c(C(=O)N2CCN(c3ccccc3)CC2)oc2c1C(=O)CC(C)(C)C2	-24.1	0.3	30.0*	7.4	-15.0	12.3
Cn1nc(C(C)(C)C)cc1C(=O)N1CCCCC1c1cc(C(=O)Nc2ccccc2Cl)no1 (stereo not given)	-10.3	-1.7	-1.2	0.9	2.1	24.1*
CCOc1ccccc1CN1CCNC(=O)C1CC(=O)NC1CCCCCCC1 (stereo not given)	18.5	-3.8	0.1	0.0	3.0	-7.1
C[N+]1(C)CCCC(OC(=O)C(O)(c2ccccc2)c2ccccc2)C1 (stereo not given)	-2.4	-8.7	99.4*	-0.2	-25.6	9.5
O=C(COC(=O)c1ccccc1C(=O)OCC(=O)NCCc1c[nH]c2ccccc12)NCCc1c[nH]c2ccccc12	-4.3	-4.3	34.1*	8.1	-18.3	11.8
C=CCN(c1ccccc1)S(=O)(=O)c1cccc(C(=O)NCC(c2ccccc2OC)N2CCCC2)c1 (stereo not given)	-10.2	-8.3	50.4*	-0.6	-24.2	-14.3
CCN(CC)C(=O)c1ncn2c1C(=O)N(C)CC2	-7.9	-3.7	6.8	0.4	-3.0	27.3*
Fc1ccc(OCCCCCn2ccnc2)cc1	8.1	35.7*	-7.8	2.7	-3.6	3.7
COc1ccc(NC(=S)N(CCCOC(C)C)C2CCN(C(C)=O)CC2)cc1Cl	-10.8	-3.7	0.1	3.0	-0.1	-7.4
O=C(CN(c1ccc2c(c1)OCCO2)S(=O)(=O)c1ccccc1)N1CCN(Cc2ccccc2)CC1	-7.2	-4.0	4.2	1.1	2.9	-9.5
